Assay outcomes (PubChem)
HCMV inh – inhibitors of human cytomegalovirus. HFF cells, HCMV-luciferase reporter, 72 h; stronger effect = lower value. activity change, negative = inhibition, % at 57.5 µM. actives 4.5% (n = 410,000). AID 1259415; in the data active = activity change below about -60%; inconclusive = no clear call, values can overlap the other calls; inactive = above about -39%; note: % is set by controls: 0 for no effect and ±100 for the full control effect
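Two-dose cell screen: HFF monolayers treated with compounds and infected with luciferase-expressing HCMV at 1 PFU/cell, 72 h at 37C, then lysed for luciferase measurement.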
Pf growth 48h – inhibits P. falciparum growth in the first generation, 48 h. P. falciparum luciferase growth in erythrocytes, 48 h. Potency, µM (highest dose often 28.7 µM), inactives show at the top dose activity change, negative = inhibition, most hits filed as inhibitors. actives 5.9% (n = 310,000). AID 504832; note: potency is the fitted concentration of half-maximal effect; % is set by controls: 0 for no effect and ±100 for the full control effect
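Growth was read as firefly luciferase luminescence after a 48 h, 37 C, 5% CO2 exposure of compounds to reporter-bearing P. falciparum cultures (0.1% parasitemia, 2% hematocrit final) in Albumax-supplemented RPMI 1640.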
Shiga inhibitor – Shiga toxin inhibition | Vero cells, Shiga toxin protein synthesis inhibition reporter | inhibition, % at 38.7 µM | actives 9.2% (n = 290,000); in the data active = inhibition mostly above about 28%, no sharp cut-off; inactive = mostly below about 43%; note: 0% is about no effect
Pf growth 96h – P. falciparum growth inhibition at 96 hours | P. falciparum luciferase reporter growth, 96 h | Potency, µM (titrated, usually from 28.7 µM), for the others: top-dose activity change, negative = inhibition, most hits filed as inhibitors | actives 6.9% (n = 320,000) | AID 504834; note: potency is the fitted concentration of half-maximal effect; % is set by controls: 0 for no effect and ±100 for the full control effect
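Two parasite generations (96 h, 37 C, 5% CO2) of compound exposure in infected erythrocytes (0.05% parasitemia, 2% hematocrit). Luciferase-reporter P. falciparum; decreased luminescence indicates inhibited growth, aimed at apicoplast-acting delayed death.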
HCV inhibitor – inhibitors of hepatitis C virus infection | actives 3.4% (n = 340,000) | Huh7.5.1 HCVcc-Cre infection, luciferase reporter, 44 h | Potency, µM (series often up to 41.8 µM), inactives show at the top dose activity change, negative = inhibition, hits mostly inhibitors | AID 651820; note: potency is the fitted concentration of half-maximal effect; % is set by controls: 0 for no effect and ±100 for the full control effect
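Antiviral activity was scored by luciferase reporter output from cells infected with HCVcc-Cre (~0.5 moi) in presence of compound, 44 h infection period, cells seeded 1,000/well 4 h prior.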
Cycloheximide cs – counter-screen for Shiga toxin inhibitors: cycloheximide protein synthesis inhibition; cell reporter, cycloheximide protein synthesis inhibition counterscreen; max response, %; actives 12% (n = 300,000); in the data active = max response mostly above about 13%, no sharp cut-off; inactive = mostly below about 14%; note: read at 38.3 µM for the half of the compounds with a filed dose; 0% is about no effect
* marks the source's active call; other numbers are inactive results; i = inactive; u = inconclusive; x = not tested or not shown. An excerpt weighted towards active compounds, which were near 21% of everything screened. Unless noted, calls come from the whole dose curve; as a rule, active = well fitted inhibition curve with a large enough effect; inconclusive = small, poorly fitted or top-dose-only effect, or another doubt; inactive = no such curve, though single readings can be large or run the other way.

SMILES | HCMV inh | Pf growth 48h | Shiga inhibitor | Pf growth 96h | HCV inhibitor | Cycloheximide cs
O=C(O)CCC1CCCC1 | x | x | -10.6 | x | x | -2.7
Cc1cc(N2CCN(C(=O)c3ccco3)CC2)n2nc(C)c(-c3ccc(Cl)cc3)c2n1 | x | 14.4% | 18.1 | 4.15µM* | x | -1.7
CCSc1ncc(Cl)c(C(=O)Nc2c(C(=O)Nc3ccccc3)oc3ccccc23)n1 | 30.7 | x | x | x | x | x
CC1(C)CC(=O)C2=C(C1)NC(Nc1nc3ccccc3o1)=NC21CCCCC1 | 64.4 | u | -5.0 | 9.28µM* | 6.3% | -1.4
S=C(Nc1ccc(Cl)cc1)NN1CCOCC1 | -14.8 | -24.1% | -17.9 | u | -1.7% | -3.2
CCc1ccc(CN2CCc3nc(N4CCN(c5ccccc5F)CC4)ncc3C2)cc1 | -28.0 | x | x | x | x | x
Cc1ccc(C(=O)NNC(=O)Cn2nnc3ccccc32)cc1 | -28.6 | 14.9% | 41.1* | 92.2% | 4.1% | 17.0*
COC(=O)c1ccc(NC(=O)CN2C(=O)c3ccccc3S2(=O)=O)cc1 | -34.2 | 17.1% | 17.8 | 26.3% | 16.6% | -2.2
O=C1CCCc2c1cc(-c1ccccc1)n2-c1ccccc1 | 78.6 | 7.7% | -10.1 | 0.9% | u | 2.0
Cc1noc(C)c1NC(=O)N(C)C[C@@H]1OCc2cn(nn2)CCCC(=O)N([C@@H](C)CO)C[C@H]1C | -5.9 | x | x | x | x | x
Cc1cccc(N2C(=O)c3cccc4c(N)ccc(c34)C2=O)c1 | u | -20.8% | -12.6 | u | 10µM* | -3.9
CCn1ncc(CNC(=O)CCCSc2nc(-c3ccco3)cc(C(F)(F)F)n2)c1C | -12.6 | 11.7µM* | -7.1 | u | u | -5.5
NNC(=O)CNC(c1ccccc1)c1cc(Br)ccc1NC(=O)c1ccccc1Br (configuration not stated) | -32.5 | 8.28µM* | -5.5 | 77.6% | 0.3% | -5.0
O=C(c1cc([N+](=O)[O-])ccc1Cl)N1CCN(c2ccccc2)CC1 | 1.0 | 28.8% | -12.5 | -0.9% | 2.1% | -0.3
CC1(C(=O)Nc2ccc3c(c2)OCO3)CCN1C(=O)CCC1CCCC1 (configuration not stated) | -0.8 | x | x | x | x | x
Cc1ccc(C(C)C)c(OCC(=O)Nc2ccc3c(c2)nc(CCN2CCCCC2)n3C)c1 | -81.2* | u | -21.0 | -18.5% | 10µM* | -13.2
N#Cc1ccccc1NC(=O)CSc1ccc([N+](=O)[O-])cn1 | -65.8* | 7.2% | -0.7 | i | 5.0% | 6.7
C/C(CC(=O)Nc1ccc(Cl)c(Cl)c1)=N\NC(=O)Cc1ccccc1 | -39.2 | 30.5% | -15.0 | 0.0% | -0.3% | -2.3
Cc1cc(=O)n2c3ccccc3n(CC(O)CN3CCN(Cc4ccccc4)CC3)c2c1C#N (configuration not stated) | -67.9* | u | 6.1 | u | u | 1.3
CN(C)c1ccc(C=Nc2cnn(C)c2C(N)=O)cc1 | -12.9 | 39.8% | 90.1* | u | 17.7% | 39.2*
CS(=O)(=O)c1ccc(C(=O)OC2CCOC2=O)cc1[N+](=O)[O-] (configuration not stated) | u | 6.57µM* | 2.5 | u | u | -0.9
COc1ccc(C(NC(=O)CC(C)C)c2c(O)ccc3ccccc23)cc1 (configuration not stated) | 32.3 | u | -3.0 | 209.2% | u | -2.7
NC1=NC(=O)/C(=C\c2ccc(-c3ccc(Cl)cc3)o2)S1 | 31.4 | -8.5% | 30.4* | 4.7% | 12.8% | 13.0*
O=C(COc1cccc2cccnc12)NCC(F)(F)F | 27.8 | 25.3% | -5.4 | -22.1% | 0.2% | -2.7
COc1ccc(OC)c(N(CC(=O)Nc2cccc(C(F)(F)F)c2)S(C)(=O)=O)c1 | -38.2 | -11.2% | -6.3 | 26.8% | -0.5% | -1.8
SMILES | HCMV inh | Pf growth 48h | Shiga inhibitor | Pf growth 96h | HCV inhibitor | Cycloheximide cs
CNC(=S)NNC(=O)c1sccc1OCc1ccc(Cl)cc1Cl | 7.9 | 0.0% | -0.7 | 55.3% | -0.5% | -1.7
O=S(=O)(c1cccc(C(F)(F)F)c1)N1CCN(c2nnnn2-c2ccccc2)CC1 | -2.2 | -1.8% | -5.9 | 8.28µM* | -24.9% | -3.0
Cc1ccnc(N/C=C(/NC(=O)c2ccccc2)C(=O)N/N=C\c2ccc(F)cc2)n1 | -0.1 | -0.4% | 12.6 | 3.8% | 0.7% | -3.5
O=C(Nc1cccc(Cl)c1)c1ccc2nc(Cc3ccccc3)oc2c1 | -36.9 | x | x | x | x | x
O=C(Nc1ccc(F)c(Cl)c1)C1Cc2ccccc2CN1S(=O)(=O)c1ccc(F)cc1 (configuration not stated) | -25.6 | x | x | x | x | x
CCOC(=O)Cc1c(C)nc2c(-c3cccc(Br)c3)c[nH]n2c1=O | -93.1* | u | -17.9 | 9.3% | u | -1.3
CN(Cc1ccccc1)C(=O)c1cc2ccccc2o1 | 15.0 | x | 8.4 | -7.3% | -11.4% | 11.9
